{
  "source": "ChEMBL document CHEMBL3433997",
  "about": "“St. Jude Leishmania screening dataset” (2016)",
  "data": [
    {"target": "Solute carrier family 2, facilitated glucose transporter member 1 (Homo sapiens) (UniProt P11166)", "sequence (P11166 whole entry)": "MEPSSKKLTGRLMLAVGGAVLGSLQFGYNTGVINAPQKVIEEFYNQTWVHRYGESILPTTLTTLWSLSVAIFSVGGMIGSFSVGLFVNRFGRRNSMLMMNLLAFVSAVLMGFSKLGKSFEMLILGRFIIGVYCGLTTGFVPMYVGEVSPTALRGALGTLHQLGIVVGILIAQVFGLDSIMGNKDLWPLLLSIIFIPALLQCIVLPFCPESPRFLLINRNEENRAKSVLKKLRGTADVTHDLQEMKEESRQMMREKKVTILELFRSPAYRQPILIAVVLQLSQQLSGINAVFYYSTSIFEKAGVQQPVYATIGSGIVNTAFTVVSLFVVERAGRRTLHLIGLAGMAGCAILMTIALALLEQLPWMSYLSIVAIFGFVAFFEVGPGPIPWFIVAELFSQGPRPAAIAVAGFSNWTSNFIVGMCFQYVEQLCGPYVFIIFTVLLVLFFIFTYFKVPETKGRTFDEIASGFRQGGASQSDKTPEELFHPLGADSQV", "experiment": "ST_JUDE_LEISH: Cytotoxicity at 2uM final concentration against transgenic Leishmania Mexicana promastigotes LmGLUT1 that are glucose transport deficient and complemented with the human glucose transporter GLUT1. Activity is measured by DNA content using SYBR green in vitro", "format": "functional", "units": {"inhibition": "%"}, "values": [
      {"smiles": "CN1CCC[C@H]1COc1ccc(CN2CC[C@H](NC(=O)c3ccc(Cl)c(Cl)c3)C2)cc1Br", "inhibition": 2.61},
      {"smiles": "Cc1ccc(NC(=O)N2CCN(CCCCCNC(=O)/C=C/c3ccc(Cl)c(Cl)c3)CC2)cc1C", "inhibition": 8.95},
      {"smiles": "Nc1cccc(CNCc2ccc(-c3cccc(-c4nc5ccccc5[nH]4)c3)cc2)c1", "inhibition": 1.2},
      {"smiles": "CC(C)(C)NCCN(Cc1ccc(-c2ccc(C(F)(F)F)cc2)cc1)C(=O)Cn1c(SCc2ccc(F)cc2)nc(=O)c2c1CCC2", "inhibition": 0.94},
      {"smiles": "COc1ccc2[nH]ccc(=NN=Cc3cccnc3)c2c1", "inhibition": 1.08},
      {"smiles": "CC1(C)N=C(N)N=C(N)N1c1ccc(Oc2ccc(Cl)cc2)c(Cl)c1", "inhibition": 0.34},
      {"smiles": "COc1cc2c(cc1OC)C(C(=O)c1ccccc1)=NCC2", "inhibition": 1.66},
      {"smiles": "COc1cccc(CNc2noc(-c3c(-c4ccccc4)noc3C)n2)c1OC", "inhibition": 3.64},
      {"smiles": "COc1ccccc1N1CCN(CCCCNC(=O)c2ccc(NC(=O)c3cc4ccccc4o3)cc2)CC1", "inhibition": 1.4},
      {"smiles": "CCN1CCC(N(Cc2ccc(-c3ccc(C(F)(F)F)cc3)cc2)C(=O)Cn2c(SCc3ccc(F)cc3)nc(=O)c3c2CCC3)CC1", "inhibition": -0.04},
      {"smiles": "N=C(N)NC(=O)Nc1cc(Br)c(Br)c(Br)c1", "inhibition": 3.42},
      {"smiles": "CC1(C)NC(N)=NC(=N)N1OCCCOc1cc(Cl)ccc1Cl", "inhibition": 13.6},
      {"smiles": "COc1ccc(-c2cccc(CNC3CCN(C)CC3)c2)cc1S(=O)(=O)NCc1ccccc1", "inhibition": 4.97},
      {"smiles": "O=C(/C=C/c1ccc(Cl)c(Cl)c1)N1CCC(CN2CCC(c3c[nH]c4ccncc34)CC2)CC1", "inhibition": 4.66},
      {"smiles": "O=C(NC1CCN(CCN2CCC(c3ccccc3C(F)(F)F)CC2)CC1)c1ccc(-c2ccc(Cl)cc2)cc1", "inhibition": 9.46},
      {"smiles": "COc1ccc2nccc([C@@H](O)CN3CCC(NCCNc4ccccn4)CC3)c2c1", "inhibition": 8.79},
      {"smiles": "CC1(C)NC(N)=NC(=N)N1OCCOc1ccc2ccccc2c1", "inhibition": 0.95},
      {"smiles": "CCN(CC)CCN(Cc1ccc(-c2ccc(C(F)(F)F)cc2)cc1)C(=O)Cn1nc(-c2ccc(C(F)(F)F)cc2)ccc1=O", "inhibition": 1.46},
      {"smiles": "O=C(Cc1ccccc1)NC(Nc1ccc([N+](=O)[O-])cc1)C(Cl)(Cl)Cl", "note": "(centres undefined)", "inhibition": -0.19},
      {"smiles": "CCCCCCCCc1c(C)nc(C)c(Br)c1O", "inhibition": 0.75},
      {"smiles": "O=C(Nc1ccc(C(F)(F)F)cc1)c1cccc(S(=O)(=O)NCC2CCCN(CC3CCCCC3)C2)c1", "note": "(centres undefined)", "inhibition": 5.71},
      {"smiles": "O=C(NC1CC1)c1ccc(N2CCC(Oc3ccc(F)cc3)CC2)nc1", "inhibition": 2.46},
      {"smiles": "CCc1cn2c3c(cc(C(=O)N[C@@H](Cc4ccccc4)[C@H](O)CNCc4ccccc4C)cc13)N(C)S(=O)(=O)CC2", "inhibition": 3.43},
      {"smiles": "CC(C)(C)C(Cn1ccnc1)NCc1c[nH]nc1-c1ccc(-c2ccccc2)cc1", "note": "(centres undefined)", "inhibition": 11.2}
    ]}
  ]
}
